Screens (PubChem BioAssay)
This is a sample that favours compounds with a hit; in the whole collection about 4% have one here.
Mtb UGM inh: M. tuberculosis UGM enzyme inhibitors, primary screen, biochemical, fluorescence polarization, single point. UDP-galactopyranose mutase (Mycobacterium tuberculosis (strain ATCC 25618 / H37Rv)), …. purified UGM, fluorescence polarization probe displacement. inhibition, % at 10 µM. hit rate 0.06% among 320,000; in the data active = inhibition above about 10%, passing the limit was not always enough
Target sequence (P9WIQ1 whole entry, looked up): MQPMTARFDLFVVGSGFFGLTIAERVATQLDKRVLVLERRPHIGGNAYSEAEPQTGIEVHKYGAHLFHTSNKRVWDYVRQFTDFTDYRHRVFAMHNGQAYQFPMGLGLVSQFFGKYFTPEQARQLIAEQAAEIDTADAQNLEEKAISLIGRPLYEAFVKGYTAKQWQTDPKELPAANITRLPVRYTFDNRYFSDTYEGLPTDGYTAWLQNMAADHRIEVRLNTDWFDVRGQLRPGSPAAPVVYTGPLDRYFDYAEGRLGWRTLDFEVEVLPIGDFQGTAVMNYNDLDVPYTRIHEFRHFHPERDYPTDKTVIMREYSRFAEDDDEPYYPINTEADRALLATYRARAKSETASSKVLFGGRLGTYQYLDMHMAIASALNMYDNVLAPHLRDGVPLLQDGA
RecA intein inh: Mtb RecA intein splicing inhibitors, primary screen, biochemical, fluorescence, HTS; hit rate 0.75% among 290,000; inhibition, % (test concentration not listed); cell-free RecA intein splicing; AID 2221, 2009; in the data active = inhibition above about 30%
GDH-TPI counter-1: GDH-TPI coupling enzyme inhibitors, primary screen, artefact control for M. tuberculosis FBA inhibitor project, biochemical, absorbance, full deck | GDH-TPI coupled enzyme counterscreen, NADH absorbance | inhibition, % at 4.8 µM | hit rate 1.2% among 360,000 | AID 588335, 2011; in the data active = inhibition above about 30%
Rv3671c inh: Rv3671c serine protease inhibitors, primary screen, biochemical, fluorescence polarization, M. tuberculosis H37Rv | P9WHR9 | inhibition, % at 5.96 µM | hit rate 0.048% among 320,000; in the data active = inhibition above about 38%;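 note: extracellular domain of Rv3671c used as enzyme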
Mtb betalactam: beta-lactam sensitization of Mtb H37Rv, H37Rv; M. tuberculosis H37Rv growth with meropenem, percent inhibition; inhibition, % at 25 µM; hit rate 0.27% among 330,000; call rule not given here;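 note: growth measured after seven days incubation then overnight dye step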
Mtb FBA inh: Mtb FBA enzyme inhibitors, primary screen, biochemical, fluorescence, strain H37Rv; purified M. tuberculosis FBA, fluorescence read-out; inhibition, % at 1 µM; hit rate 2.3% among 360,000; AID 588726, 2011
DNA intercalat: DNA intercalation detected by acridine orange polarization counter-screen; shares compounds with Mtb UGM inh; acridine orange-DNA binding, fluorescence polarization; AC50, µM; hit rate 60% among 35; AID 463198;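 active = fitted AC50 no greater than ten times the top concentration tested, cut at about 17 µM in these data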
Mtb FBA inh conf: M. tuberculosis aldolase blockers, biochemical, fluorescence, strain H37Rv, confirmation | purified M. tuberculosis FBA, fluorescence read-out | shares compounds with Mtb FBA inh | hit rate 78% among 5,600 | inhibition, % at 1 µM
GDH-TPI counter-2: GDH-TPI coupling enzyme inhibitors, artefact control for M. tuberculosis FBA inhibitor project, biochemical, fluorescence, high throughput; hit rate 81% among 5,600; AID 652141, 2013; inhibition, % at 1 µM; shares compounds with Mtb FBA inh; GDH-TPI coupled enzyme counterscreen; in the data active = inhibition above about 10%
Hits are given with their value; n = inactive; u = inconclusive; x = no result given; + = active, no number; ! = a repeat was not active. Cut-off read from the data, not from the text of the source, unless noted: active = inhibition above about 27%; inactive = the rest.

SMILES	Mtb UGM inh	RecA intein inh	GDH-TPI counter-1	Rv3671c inh	Mtb betalactam	Mtb FBA inh	Mtb FBA inh conf	GDH-TPI counter-2	others
N=C(N)SCc1nc2ccccc2c(=O)n1-c1ccccc1	n	n	n	n	n	n	x	x
CC(c1ccccc1)C(CC(=O)O)C(=O)NC1CCCCC1 (stereo not drawn)	n	n	n	n	n	n	x	x
COc1ccc(CCn2c(=N)c(C(=O)NCC3CCCO3)cc3c(=O)n4cccc(C)c4nc32)cc1 (stereo not drawn)	n	n	n	n	n	n	x	x
Cc1cccc(Nc2nc(C)cc(C)c2C#N)c1	n	n	n	n	n	n	x	x
Cc1cc(C(=O)NCc2ccccc2)c(=O)[nH]c1C	n	n	n	n	n	56	103	74
COc1ccc(C2c3ccc(O)cc3Oc3ncn4nc(-c5ccccn5)nc4c32)cc1OC (stereo not drawn)	n	n	n	n	n	n	x	x
C=CCNC(=O)c1cc2c(=O)n3cccc(C)c3nc2s1	n	n	n	n	n	93	165	133
O=C(N/N=C/c1cccc(O)c1)C(=O)N1CCCCCC1	n	n	n	n	n	n	x	x
O=C(CSc1cn[nH]n1)Nc1ccc(O)c(C(=O)O)c1	n	n	n	n	n	30.9	n	n
CS(=O)(=O)Cc1cc(Sc2ccccc2)nc(-c2ccncc2)n1	n	n	n	n	n	33.9	n	n
Cc1cc(/C=C2\NC(=O)NC2=O)c(C)n1-c1ccc(N2CCOCC2)cc1	n	n	n	n	n	n	x	x
CCO/C=C1\C(=O)N(CC)c2ccccc21	n	n	n	n	n	n	x	x
Cc1cc(C)n2nc(SCC(=O)NC(=O)c3ccc(OC(F)F)cc3)nc2n1	n	x	n	n	n	n	x	x
COc1ccc(C(=O)NNC(=O)c2ccc3ccccc3c2O)cc1	n	n	n	n	n	n	x	x
OCCNc1nc(-c2ccccc2)c2ccccc2n1	n	n	n	n	n	52.1	170.9	147.7
CC(=O)Nc1ccc(-c2cn3ccsc3n2)cc1	n	n	n	n	n	n	x	x	DNA intercalat=n
O=C(CNc1ccccc1C(=O)O)c1ccccc1	n	n	n	n	n	28	34	32
Cc1cccc(C)c1NC(=O)C(C)N1CCCC1 (stereo not drawn)	n	n	n	n	n	n	x	x
CCCCn1c2nc3ccccc3nc2c2c(=N)oc(C)nc21	x	x	n	x	x	31.0	35.2	25.5
Cc1ccc2c(c1)c1c3n2CCNC3CCC1 (stereo not drawn)	n	x	n	n	n	81.2!	44.1	36.5
CN(c1ccc(C(=O)Nc2ccc(Cl)cn2)cc1)S(=O)(=O)c1ccccc1	n	n	n	n	n	n	x	x
c1ccc2c(c1)[nH]c1cnccc12	n	n	n	n	n	37	32	41
Cc1ccccc1-c1nc2cc(NC(=O)C3CC3)ccc2o1	n	x	n	n	n	106.7	n	15.0
CCCCCC(=O)Nc1nc2ccccc2[nH]1	n	n	n	n	n	n	x	x
COc1ccc(S(=O)(=O)N2CCN(C(=O)C3CC(=O)N(c4ccccc4F)C3)CC2)cc1OC (stereo not drawn)	x	x	n	x	x	32.8	149.8	93.6
SMILES	Mtb UGM inh	RecA intein inh	GDH-TPI counter-1	Rv3671c inh	Mtb betalactam	Mtb FBA inh	Mtb FBA inh conf	GDH-TPI counter-2	others
Cc1ccc(N(CC(=O)NCC2CCCO2)C(=O)CCC(=O)Nc2ccccn2)cc1C (stereo not drawn)	n	n	n	n	n	n	x	x
Cc1ccc(C(=O)N2CCN(c3ccc(C(F)(F)F)cn3)CC2)cc1	n	n	n	n	n	n	x	x
Cn1cc(-c2cccc(C(F)(F)F)c2)cc(C#N)c1=O	n	n	n	n	n	45.6	93.9	61.8
O=C(CCCn1c(=S)[nH]c2cc3c(cc2c1=O)OCO3)N1CCN(c2ccc(Cl)cc2)CC1	n	n	n	n	n	n	x	x
CCOC(=O)C1CCCN(C(=O)CCC(=O)Nc2ccc3nc(N4CCOCC4)cc(C)c3c2)C1 (stereo not drawn)	n	n	n	n	n	67	89	69
CS(=O)(=O)c1ccc2nc(NC(=O)c3ccc(NS(=O)(=O)c4ccc(F)c(F)c4)cc3)sc2c1	n	n	60	n	n	71	79	82
COc1ccccc1-c1cc(NC(C)=O)c2ncc(-c3ccc(S(C)(=O)=O)cc3)n2c1	x	x	n	x	x	58.5	71.4	61.7
COC(=O)c1c(C)cccc1C1CN=NC12Cc1ccccc1C2=O (stereo not drawn)	x	x	n	x	x	n	x	x
COC(=O)c1c(NC(=O)C2C3CCC(O3)C2C(=O)O)sc2c1CCCCCC2 (stereo not drawn)	n	n	n	n	n	60.8	95.4	77.5
COc1cc(C)c(C)cc1S(=O)(=O)n1c(C)nc2ccccc21	n	x	n	n	n	n	x	x
O=C(COc1cc2oc(=O)c3c(c2cc1Cl)CCC3)NCc1ccncc1	n	n	n	n	n	n	x	x
COc1ccc(C2C=C(C)Nc3ncnn32)cc1 (stereo not drawn)	n	n	n	n	n	36.0	121.3	106.2
Cc1ccc(NC(=O)CN(C)C(=O)CCC(=O)N2CCOCC2)cc1	n	n	n	n	n	n	x	x
CSc1ccc(/C=C(\C(=O)O)c2ccc(S(=O)(=O)N3CCCCC3)s2)cc1	n	n	n	n	n	37.4	n	n
COc1ccc(NS(=O)(=O)c2ccc(O)c(NS(=O)(=O)c3ccc(NC(C)=O)cc3)c2)cc1	n	x	n	n	n	n	x	x
CCCCc1cc(=O)oc2cc(C)cc(O)c12	n	n	n	n	n	n	x	x
COc1ccc(N=CC2=C(O)c3ccccc3C2=O)c(OC)c1	n	n	n	n	n	n	x	x
Cc1ccc2nc(NCCO)nc(-c3ccccc3)c2c1	n	n	n	n	n	37.5	73.4	48.3
CN(CCc1ccccn1)C(=S)Nc1cccc(S(=O)(=O)N(C)C)c1	n	n	n	n	n	n	x	x
Fc1ccc(C2CC(c3cccs3)=NN2c2ccccc2)cc1 (stereo not drawn)	x	n	n	x	x	107.3	32.9	21.7
O=C1CCN2C=Nc3cccc4ccc1c2c34	39	n	n	n	n	n	x	x	DNA intercalat=13
CN1CCN(Cc2c(O)ccc3c(-c4ccccc4)cc(=O)oc23)CC1	n	n	n	n	u	n	x	x
